For 7 compounds, Potency, activity change, negative = cytotoxicity and max response results are on record in PubChem BioAssay (NCATS).

Where “and” joins values, the source holds several entries; their conditions need not be identical. Equal values may be shown once. Inconclusive results are not listed. Calls of active or inactive are those of the source. Unless noted, calls come from the whole dose curve; as a rule, active = well fitted curve in the direction sought with a large enough effect; inconclusive = small, poorly fitted or top-dose-only effect, or another doubt; inactive = no such curve, though single readings can be large; an effect the other way counts as inactive or inconclusive.

Assay [1] in a line: Cell Viability - Hek293 (AID 427;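 active = compounds whose dose-response curve shows a full or clear partial loss of cell viability, called from curve shape rather than a numeric limit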;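 note: potency is the fitted concentration of half-maximal effect; cells exposed to compound for 40 hours at 37 °C before reading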). The settings on record: qHTS. The gist of the method:
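HEK293 cells in complete medium were exposed to compound for 40 hr at 37 °C, then cellular ATP was read by CellTiter-Glo luminescence. Data were normalized to DMSO (basal) and 100 uM tamoxifen (100% inhibition), and AC50 came from Hill fits.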

Assay [2] is described as follows: Cell Viability - SK-N-SH (AID 435; calls by dose curve;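 note: potency is the fitted concentration of half-maximal effect; compound exposure lasted 40 h at 37 °C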). The settings on record: SK-N-SH neuroblastoma cell viability qHTS. In short, it runs like this:
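CellTiter-Glo ATP luminescence, 20 min RT read; cells pre-plated 5 hr, compound 40 hr at 37 °C, 1500 cells/well, complete medium. Normalized DMSO = 0, 100 uM tamoxifen = 100% inhibition; Hill-fit AC50.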

Assay [3] can be described thus: Cell Viability - N2a (AID 540).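 Note: plate controls were DMSO alone for no effect and tamoxifen control for full effect; nearly all actives have a fitted effect of over 45% in size.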 The settings on record: N2a mouse neuroblastoma cell viability; activity change, negative = cytotoxicity: at 92.2 µM (top of the series). The gist of the method: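 Mouse neuroblastoma N2a cells (1500/well) were preincubated 5 hr at 37 °C, then exposed to compounds for 40 hr at 37 °C in complete medium. Viability was read as intracellular ATP by CellTiter-Glo luminescence; AC50 from Hill fits.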

Assay [4] in a line: Cell Viability - H-4-II-E (AID 543). Note: % is set by controls: 0 for no effect and ±100 for the full control effect; nearly all actives have a fitted effect of over 35% in size. To be noted: H-4-II-E rat hepatoma viability; series mostly up to 92.2 µM. The gist of the method: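 Rat hepatoma H-4-II-E cells (1500/well) were plated, incubated 5 hr at 37 °C, then exposed to compounds for 40 hr at 37 °C. Cellular ATP was read by CellTiter-Glo luminescence; AC50 came from Hill-equation fits of concentration-response data.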

Assay [5] can be described thus: Cell Viability - SH-SY5Y (AID 544).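 Note: 0% = DMSO alone and -100% = 100 µM tamoxifen; nearly all actives have a fitted effect of over 55% in size.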 The settings on record: SH-SY5Y neuroblastoma cell viability; viability change, negative = cytotoxic: at 92.2 µM (top of the series). The gist of the method:
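Human neuroblastoma SH-SY5Y cells (1500/well) in complete medium were exposed to compounds for 40 hr at 37 °C; intracellular ATP was then quantified by CellTiter-Glo luminescence after 20 min at room temperature. AC50 came from Hill-equation concentration-response fits.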

The nature of assay [6]: Cell Viability - LYMP2-001 (AID 921).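 Note: 0% = DMSO only and full inhibition = tetraoctylammonium bromide control wells; nearly all actives have a fitted effect of over 70% in size.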 To be noted: LYMP2-001 lymphoblastoid cell viability; series mostly up to 92.2 µM. The gist of the method: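 CellTiter-Glo luminescence (intracellular ATP) after 24 hr compound exposure at 37 C, 2500 lymphoblastoid cells/well in complete medium. AC50 fitted with standard Hill equation; tetraoctylammonium bromide positive control.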
The nature of assay [7]: MultiTox-Fluor Cytotoxicity Assay - LYMP1-001 - Live Cells (AID 947).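 Note: 0% = DMSO only and full inhibition = tetraoctylammonium bromide control.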 To be noted: LYMP1-001 lymphoblastoid cells, live-cell protease fluorescence viability; series mostly up to 92.2 µM.
The nature of assay [8]: Cell Viability - LYMP2-005 (AID 967).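 Note: plate controls were DMSO only for no effect and 92 µM tetraoctylammonium bromide control for full effect.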 To be noted: LYMP2-005 lymphoblastoid cell viability; series mostly up to 92.2 µM. The gist of the method: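 Steps: seed 2500 LYMP2-005 cells/well, incubate 5 h at 37 C, add compound, incubate 24 h at 37 C, add CellTiter-Glo, wait 30 min at RT, read luminescence. Concentration-response data fitted to Hill equation for AC50.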
Assay [9] can be described thus: Cell Viability - LYMP2-009 (AID 968).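 Note: 0% = DMSO alone and the full-kill end = tetraoctylammonium bromide at 92 µM; nearly all actives have a fitted effect of over 55% in size.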 The settings on record: LYMP2-009 lymphoblastoid cell viability; series mostly up to 92.2 µM.
A short description of assay [10]: Cell Viability - LYMP2-015 (AID 971).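 Note: 0% = DMSO only and full effect = 92 µM tetraoctylammonium bromide; nearly all actives have a fitted effect of over 55% in size.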 The settings on record: LYMP2-015 lymphoblastoid cell viability; series mostly up to 92.2 µM. The gist of the method:
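Human lymphoblastoid cells (2500/well) in complete medium were preincubated 5 hr at 37 C, then compound-treated 24 hr at 37 C. Intracellular ATP was read by CellTiter-Glo luminescence after 30 min at room temperature; AC50 came from Hill-equation concentration-response fits.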

Assay [11] can be described thus: Cell Viability - LYMP2-019 (AID 973).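 Note: 0% = DMSO alone and full effect = 92 µM tetraoctylammonium bromide; nearly all actives have a fitted effect of over 55% in size.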 The settings on record: LYMP2-019 lymphoblastoid cell line viability; series mostly up to 92.2 µM. In short, it runs like this:
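Human lymphoblastoid cells were seeded at 2500 cells/well, preincubated 5 hr at 37 C, then exposed to compounds for 24 hr at 37 C in complete medium. Intracellular ATP was measured by CellTiter-Glo luminescence; AC50 from Hill fits.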

Assay [12] can be described thus: Cell Viability - LYMP2-021 (AID 974). To be noted: LYMP2-021 lymphoblastoid cells viability; series mostly up to 92.2 µM. The gist of the method:
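Human lymphoblastoid cells (2500/well) were preincubated 5 hr at 37 C, then exposed to compounds for 24 hr at 37 C in complete medium. Intracellular ATP was read by CellTiter-Glo luminescence; AC50 came from Hill-equation fits of concentration-response data.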

Assay [13] is described as follows: Cell Viability - LYMP2-002 (AID 977).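 Note: compound exposure lasted 24 h at 37 °C; plate controls were DMSO only for no effect and 92 µM tetraoctylammonium bromide for full effect.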 To be noted: LYMP2-002 lymphoblastoid cell viability, qHTS; series mostly up to 92.2 µM. In short, it runs like this:
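Cytotoxicity is scored as concentration-dependent loss of cellular ATP in a human lymphoblastoid line after 24 hr compound treatment at 37 C. AC50 is obtained by modelling concentration-response data with the Hill equation.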

Assay [14] in a line: Cell Viability - LYMP2-010 (AID 981). The settings on record: LYMP2-010 lymphoblastoid cell viability, qHTS; series mostly up to 92.2 µM. In short, it runs like this: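 Human lymphoblastoid LYMP2-010 cells (2500/well) were preincubated 5 hr at 37 C, then exposed to compounds for 24 hr at 37 C in complete medium. Intracellular ATP was measured by CellTiter-Glo luminescence after 30 min at room temperature; AC50 from Hill-fitted concentration-response.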
(qHTS replaces the single test concentration by a dilution series.)

A short description of assay [15]: Cell Viability - LYMP2-012 (AID 982). To be noted: LYMP2-012 lymphoblastoid cell viability qHTS; series mostly up to 92.2 µM.
Assay [16] is described as follows: qHTS assay for small molecule agonists of retinoid X receptor alpha signaling (AID 588544). To be noted: HEK293T RXRa-UAS-bla, beta-lactamase reporter, 18 h; 530 nm emission.
Assay [17] is described as follows: qHTS assay for small molecule agonists of the antioxidant response element (ARE) signaling pathway measured by Nrf2-dependant transcriptional activity (AID 720636; active = well fitted curve in the direction sought with a large enough effect in the repeat runs; an effect the other way counts as inactive or inconclusive; note: % of control where 0% means no effect). The settings on record: ARE-luc HepG2, Nrf2 luciferase reporter, 16 h; series mostly up to 92.4 µM. The gist of the method: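 Attachment 6 hr at 37 C, then compound versus DMSO vehicle for 16 hr in ARE-luc HepG2 cells (1% dialyzed FBS); luminescence recorded 30 min after ONE-Glo addition at room temperature.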

The nature of assay [18]: qHTS assay for small molecule antagonists of retinoid X receptor alpha signaling (AID 588546; active = well fitted inhibition curve with a large enough effect in the signal ratio, with a control signal flat, not every such curve was filed as active; the % refers to the signal ratio;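 note: cells stimulated with 9-cis-retinoic acid as agonist; % is set by controls: 0 for no effect and ±100 for the full control effect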). To be noted: HEK293T RXRa-UAS-bla, beta-lactamase ratio, antagonist mode; measured here: W530 green channel, cytotoxicity proxy. The gist of the method: (§1)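 Beta-lactamase reporter inhibition, read as CCF4 fluorescence ratio (ex 405, em 460/530 nm) after 2 h at RT. HEK293T UAS-bla cells, 2500/well, were stimulated with 9-cis-RA at 500 or 100 nM final alongside test compound for 18 h at 37 C.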

Assay [19] deals with Retinoic acid receptor RXR-alpha (Homo sapiens) (UniProt P19793). The assay is described as above. To be noted: HEK293T RXRa-UAS-bla, beta-lactamase ratio, antagonist mode. In short, it runs like this:
as §1

The nature of assay [20]: qHTS assay for small molecule disruptors of the mitochondrial membrane potential - 5 hr assay (AID 651755; calls by dose curve; note: % is set by controls: 0 for no effect and ±100 for the full control effect; nearly all actives have a fitted effect of over 40% in size). To be noted: JC-1-type ratio dye; series mostly up to 92.2 µM. In short, it runs like this:
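HepG2, 2,000 cells/well, overnight attach; cpd or DMSO 5 hr, 37C/5% CO2; Mito-MPS 30 min 37C; fluor 490/535 + 540/590 nm.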

Sequence of Retinoic acid receptor RXR-alpha (Homo sapiens) (P19793 whole entry, looked up): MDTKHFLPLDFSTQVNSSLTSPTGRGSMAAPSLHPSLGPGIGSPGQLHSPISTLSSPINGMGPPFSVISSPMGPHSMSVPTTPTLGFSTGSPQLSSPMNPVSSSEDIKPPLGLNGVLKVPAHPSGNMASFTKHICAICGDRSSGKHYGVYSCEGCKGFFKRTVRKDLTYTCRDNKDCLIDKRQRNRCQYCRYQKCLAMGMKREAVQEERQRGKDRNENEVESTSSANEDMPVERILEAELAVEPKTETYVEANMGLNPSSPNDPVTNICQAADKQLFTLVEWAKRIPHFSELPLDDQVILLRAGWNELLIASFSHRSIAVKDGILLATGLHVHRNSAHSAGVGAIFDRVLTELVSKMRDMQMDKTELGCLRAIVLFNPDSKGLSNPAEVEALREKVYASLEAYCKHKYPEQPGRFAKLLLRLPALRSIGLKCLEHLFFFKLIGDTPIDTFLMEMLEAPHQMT

`Brc1ccc(-c2ccccc2)cc1`: the Potency in assay [1] and in [2] was > 92 µM (inactive) each time. Also, in [3], the activity change, negative = cytotoxicity was -19.3% (inactive). Moreover, the Potency result in [4], in [5], in [6], in assay [7], in assay [8] and in [9] was “inactive” in each case. In addition, the Potency result in assay [10], in [11], in assay [12], in assay [13], in assay [14] and in [15] was “inactive” each time. The Potency entry in [17] is “inactive”. In addition, the max response in assay [16] was determined as 4.33%.
Consider `OCC(CO)(CBr)CBr`, for which the Potency in [1] and in assay [2] was > 92 µM (inactive) in each case. In addition, the activity change, negative = cytotoxicity in assay [3] is -2.21% (inactive). The Potency result in [4], in assay [5], in assay [6], in assay [7], in [8] and in [9] was “inactive” in each case. For the same compound, the Potency entry in assay [10], in assay [11], in [12], in assay [13], in assay [14] and in assay [15] was “inactive” each time. Moreover, the Potency result in assay [20] and in assay [17] was “inactive” in each case. Besides, the max response in [16] was 0.243% and -1.22%; in [18], 6.52% and -5.45%; in assay [19], 4.02% (inactive) and -1.76% (inactive).
In the case of `CCOC(=O)C1OC1c1ccccc1` (centres undefined), the Potency in [1] and in [2] was > 92 µM (inactive) each time. The activity change, negative = cytotoxicity in assay [3] is 0.144% (inactive). Further, the Potency entry in [4], in assay [5], in assay [6], in assay [8], in assay [9] and in [10] was “inactive” throughout. The Potency result in assay [11], in [12], in assay [13], in assay [14], in assay [15] and in assay [20] was “inactive” each time. Also, the Potency result in [17] was “inactive”. Also, the max response in assay [16] was 2.55%; in [18], -0.854%; in [19], 9.69% (inactive).
As for `COc1cc(-c2ccc(N=C=O)c(OC)c2)ccc1N=C=O`, the Potency in assay [1] and in assay [2] was > 92 µM (inactive) throughout. Also, in assay [3], the activity change, negative = cytotoxicity is 4.66% (inactive). Also, the Potency entry in assay [4], in [5], in assay [6], in assay [7], in [8] and in [9] was “inactive” throughout. In addition, the Potency result in [10], in [11], in [12], in assay [13], in assay [14] and in assay [15] was “inactive” throughout. Besides, the Potency entry in assay [20] and in assay [17] was “inactive” throughout. Besides, the max response in assay [16] was -18.6%; in assay [18], -13.8%; in [19], -6.94% (inactive).
Turning to `CCCCC(CC)COCCCN` (centres undefined), the Potency in [1] and in assay [2] was > 92 µM (inactive) each time. Further, the Potency result in assay [4], in [5], in [6], in [7], in assay [8] and in [9] was “inactive” in each case. In addition, the Potency result in assay [10], in assay [11], in assay [12], in assay [13], in assay [14] and in assay [15] was “inactive” throughout. Besides, the Potency entry in assay [17] is “inactive”. The values for the max response in assay [16], in assay [18] and in [19] were 1.27%, 3.99% and 10.8% (inactive), respectively.
As to `CC(=O)OCc1ccc2c(c1)OCO2`, the Potency in [1] and in assay [2] was > 92 µM (inactive) throughout. In addition, the activity change, negative = cytotoxicity in [3] is -15.3% (inactive). Moreover, the Potency entry in assay [4], in assay [5], in assay [6], in [7], in [9] and in assay [10] was “inactive” throughout. For the same compound, the Potency entry in [11], in assay [12], in assay [13], in [14], in assay [15] and in [20] was “inactive” each time. Further, the Potency entry in [17] is “inactive”. Also, the max response in assay [16] is 17.8%; in [18], 8.84%; in assay [19], 24.9% (inactive).
`Cc1cc(=O)oc2cc(O)cc(O)c12`: the Potency in assay [1] and in assay [2] was > 92 µM (inactive) in each case. In assay [3], the activity change, negative = cytotoxicity was -0.482% (inactive). For the same compound, the Potency result in assay [4], in assay [5], in assay [6], in assay [7], in assay [8] and in assay [9] was “inactive” in each case. Moreover, the Potency entry in assay [10], in assay [11], in assay [12], in [13], in [14] and in assay [15] was “inactive” in each case. Moreover, in assay [17], the Potency result was “inactive”.
